POLB inh: DNA polymerase beta (human) inhibition | P06746 | Pol beta primer extension/strand displacement, fluorescence kinetic | Potency, µM (series often up to 114 µM), inactives show at the top dose activity change, negative = inhibition, usual class: inhibitors | 1.3% of 340,000 active | AID 485314; note: potency is the fitted concentration of half-maximal effect; % is set by controls: 0 for no effect and ±100 for the full control effect
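Pol beta (10 nM) was preincubated with compound for 15 min at room temperature. The reaction was then started with 50 nM substrate and read immediately and after a further 10 min at room temperature.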
POLI inh: DNA polymerase iota (human) inhibition. 1% of 390,000 active. Pol iota fluorescent replication assay, 10 min. AID 588590. Potency, µM (doses to about 115 µM), inactives show at the highest dose activity, negative = inhibition, usual class: inhibitors. Q9UNA4; note: potency is the fitted concentration of half-maximal effect
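Fluorescent replication assay read twice, at 0 min and 10 min after adding 50 nM (final) substrate. Enzyme (10 nM) and compounds were first incubated 15 min at room temperature; enzyme-free buffer wells were negative controls.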
Pol kappa inh: blocks human DNA polymerase kappa activity; Q9UBT6; purified Pol kappa, fluorescent DNA synthesis assay, 10 min; Potency, µM (highest dose often 107 µM), inactives show at the top dose activity, negative = inhibition, most hits filed as inhibitors; 0.53% of 400,000 active; AID 588579; note: potency is the fitted concentration of half-maximal effect; % is set by controls: 0 for no effect and ±100 for the full control effect
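Pol kappa 10 nM + cpd, 15 min RT; start w/ substrate 50 nM final; fluorescence kinetic read, 0 and 10 min. Neg ctrl: buffer, no enzyme.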
PI5P4Ka inh: blocks human PI5P4K alpha kinase activity. PI5P4Kalpha enzyme, ADP-Glo luminescence, 60 min; hits give low values. max response, %. 1.2% of 330,000 active. AID 652105; active = max response of -50% or lower; inconclusive = between -30% and -50%; inactive = -30% or higher; note: value at the top dose of about 77 µM; % is set by controls: 0 for no effect and ±100 for the full control effect
Target sequence (P48426 whole entry, looked up): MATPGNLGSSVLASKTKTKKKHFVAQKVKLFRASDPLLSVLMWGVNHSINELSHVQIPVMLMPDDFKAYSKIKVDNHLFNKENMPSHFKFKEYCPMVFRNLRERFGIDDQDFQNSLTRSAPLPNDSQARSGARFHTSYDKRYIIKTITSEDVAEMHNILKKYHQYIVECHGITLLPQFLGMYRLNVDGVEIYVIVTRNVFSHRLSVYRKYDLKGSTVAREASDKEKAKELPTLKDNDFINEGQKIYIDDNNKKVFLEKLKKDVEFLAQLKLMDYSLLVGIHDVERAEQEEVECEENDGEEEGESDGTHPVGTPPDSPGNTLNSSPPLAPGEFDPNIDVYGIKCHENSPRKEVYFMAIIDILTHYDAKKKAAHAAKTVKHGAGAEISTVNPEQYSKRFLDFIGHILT
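Luminescence from ADP-Glo served as readout of PI5P4Kalpha activity in a qHTS format. Reaction: enzyme, substrate, compound, ATP at 5 microM final, 60 min at RT.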
FEN1 inh: blocks human flap endonuclease 1; P39748; Recombinant FEN1 flap cleavage, fluorescence, 15 min; Potency, µM (highest dose often 114 µM), for the others: at the highest dose activity change, negative = inhibition, usual class: inhibitors; 0.35% of 390,000 active; note: potency is the fitted concentration of half-maximal effect; % is set by controls: 0 for no effect and ±100 for the full control effect; nearly all actives have a fitted effect of over 65% in size
Target sequence (P39748 whole entry, looked up): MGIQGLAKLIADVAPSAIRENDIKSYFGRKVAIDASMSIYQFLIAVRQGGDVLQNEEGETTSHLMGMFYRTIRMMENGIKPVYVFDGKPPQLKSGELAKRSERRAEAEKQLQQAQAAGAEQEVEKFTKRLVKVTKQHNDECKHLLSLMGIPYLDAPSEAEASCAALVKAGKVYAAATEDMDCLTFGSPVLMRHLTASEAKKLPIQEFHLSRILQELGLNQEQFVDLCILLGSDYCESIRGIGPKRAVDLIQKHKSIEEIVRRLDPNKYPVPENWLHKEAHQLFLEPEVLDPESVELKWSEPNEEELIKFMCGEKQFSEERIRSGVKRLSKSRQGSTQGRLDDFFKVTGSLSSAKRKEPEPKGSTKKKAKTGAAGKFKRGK
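Quantitative HTS format: each compound was titrated, incubated with 10 nM nuclease for 15 min at room temperature, then challenged with flap substrate at 50 nM final. Signal change over 15 min gave concentration–effect curves.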
POLH inh: inhibitors of human DNA polymerase eta; 1.2% of 390,000 active; AID 588591; Potency, µM (highest dose often 114 µM), without a hit: at the highest dose activity change, negative = inhibition, most hits filed as inhibitors; Q9Y253; recombinant Pol eta, fluorescent DNA replication assay; note: potency is the fitted concentration of half-maximal effect; % is set by controls: 0 for no effect and ±100 for the full control effect
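Fluorescent replication assay: 50 nM final substrate added after a 15 min room-temperature compound preincubation with 10 nM enzyme. Signal taken at 0 min and again at 10 min.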
* = called active by the depositor; ? = inconclusive; nt = no result given; [ ] = dose if it differs, or a comment. In the library only some 2.8% were active in any assay of this set; here they are far more common. Unless noted, calls come from the whole dose curve; as a rule, active = well fitted curve in the direction sought with a large enough effect; inconclusive = small, poorly fitted or top-dose-only effect, or another doubt; inactive = no such curve, though single readings can be large; an effect the other way counts as inactive or inconclusive.

SMILES | POLB inh | POLI inh | Pol kappa inh | PI5P4Ka inh | FEN1 inh | POLH inh
Cc1cc(O)c(C(C)C)cc1N=Cc1ccc([N+](=O)[O-])cc1 | nt | 10µM* | -3.5% | 3.0 | 3.9% | -19.6%
CCCCN(C)C(=O)CSc1nc2ccccc2nc1Cc1ccc(C)cc1 | -21.6% | -9.2% | -3.3%[60.1 µM] | nt | ? | -22.3%
CCOc1cc(C2CC(=O)N3CN(C4CCCCC4)CSC3=C2C#N)ccc1O (centres undefined) | -16.7% | 35.5µM* | -29.3% | -60.5* | ? | -12.5%
Oc1c(Br)cc(/C=N/n2c(-c3ccccc3)n[nH]c2=S)cc1Br | -9.0% | 164.1% | -11.2% | -92.4* | 3.3% | -13.6%
Cc1nn(C2CCS(=O)(=O)C2)c(C)c1C=O (centres undefined) | 11.8% | 80.4% | 1.5% | -67.0* | 1.1% | -6.8%
O=C(NCC(=O)N1CCN(c2ccccc2O)CC1)c1ccco1 | -22.7% | 79.4µM* | -30.9% | -1.5 | 3.8% | -19.0%
CCCCN(CCC(=O)O)c1ccc(/C=C/c2ccnc3ccccc23)cc1 | nt | 17.4% | -4.8% | nt | -16.6% | nt
CCOc1ccc2oc(C(=O)N3CCN(c4ccccn4)CC3)c(C)c2c1 | ? | ? | -9.1% | -25.5 | 1.9% | 20µM*
NCC(O)CC(=O)O (centres undefined) | nt | nt | -2.5%[60.1 µM] | nt | nt | nt
CCc1ccc(NC(=O)CSc2nnc(-c3ccccc3)n2CC)cc1 | nt | -0.2% | -4.8% | nt | -1.9% | nt
Cc1cc(C)n2c(NC3CCCCC3)c(CC(C)C)nc2n1 | nt | nt | nt | 0.1 | nt | nt
O=C(OCC(=O)c1c[nH]c2ccccc12)c1cccc(S(=O)(=O)N2CCCCCC2)c1 | -1.3% | ? | -7.2% | 3.0 | -2.0% | -15.8%
CCc1nn(CC(=O)NCCN(CC)CC)c(=O)c2cc3occc3n12 | 1.9% | -12.9% | -14.6% | nt | -23.7% | -5.7%
c1ccc(-c2n[nH]c3c2oc2ccccc23)cc1 | nt | nt | -14.8%[60.1 µM] | nt | nt | nt
COc1ccc(CCC(=O)N2c3ccccc3N=C(c3ccc(C(F)(F)F)cc3)C2C(=O)NC2CCCC2)cc1 (centres undefined) | nt | nt | nt | 5.4 | nt | nt
O=C(/C=C/c1ccccc1)Nc1cc(NC(=O)/C=C/c2ccccc2)cc(C(=O)O)c1 | -21.6% | 12.0% | -3.1% | -55.9* | ? | 50.1µM*
COC(=O)c1ccccc1NC(=O)Cn1c(=O)cc(-c2ccccc2)c2c(C)nn(C)c21 | 1.9% | -3.3% | 0.0% | nt | 0.7% | -10.4%
CC(C)Cn1c(SCc2cccc(F)c2)nc2ccsc2c1=O | -2.3% | -16.5% | -2.8% | nt | 0.0% | -5.9%
Cc1nc2c(C(=O)N3CCCC3)cnn2c(C)c1Cc1c(F)cccc1Cl | 31.2% | 11.3% | -7.2% | nt | -7.0% | 4.5%
C#CCOCCOCCOCCNc1nc(N2CCN(C(=O)CCCCCCCCCCNC(=O)[C@H](CCCCN)n3cc(CCO)nn3)CC2)nc(N2CCN(C(=O)CCCCCCCCCCNC(=O)[C@H](CCCN=C(N)N)n3cc(C[C@@H](C)CC)nn3)CC2)n1 | nt | ? | ? | -65.7* | 22.4µM* | 79.4µM*
Cc1c(OCc2ccc(C(=O)O)o2)ccc2c3c(c(=O)oc12)CCC3 | 35.5µM* | 39.8µM* | 5.3%[60.1 µM] | nt | -11.9% | 17.8µM*
CC(C)Cc1oc(C(=O)O)cc1CN1CCOCC1 | 89.1µM* | 19.9% | -2.9% | -4.3 | -9.9% | -2.1%
N[C@@H](Cc1cc(CP(=O)(O)O)cc(-c2ccccc2Cl)c1)C(=O)O | nt | nt | 21.2µM* | nt | nt | nt
S=C1Nc2ccccc2CS1 | nt | nt | nt | -18.7 | nt | -11.9%
Nc1cccc2[nH]c(C(F)(F)F)nc12 | ? | 39.8µM* | ? | ? | 56.2µM* | 79.4µM*
SMILES | POLB inh | POLI inh | Pol kappa inh | PI5P4Ka inh | FEN1 inh | POLH inh
CCC(C)C(NC)C(=O)O (centres undefined) | nt | nt | -1.0%[60.1 µM] | nt | nt | nt
COC(=O)c1sc(NC(=S)NNC(=O)c2c(Br)c(C)nn2C)c(C(=O)OC)c1C | 22.4µM* | ? | -35.5% | ? | -23.9% | 50.1µM*
O=c1cc(CSc2nnnn2-c2ccccc2)nc2scc(-c3ccccc3)n12 | 25.1µM* | ? | ? | ? | -4.9% | -14.4%
O=C(Cn1c2ccccc2c(=O)c2ccccc21)N/N=C/c1ccc(N2CCCC2)c([N+](=O)[O-])c1 | 8.8% | 31.0% | -28.6% | -16.8 | 1.1% | ?
COc1ccc(NC(=O)C2CCCN(S(=O)(=O)c3ccc(Br)s3)C2)cc1 (centres undefined) | 0.5% | 4.9% | -3.1% | nt | -13.4% | -9.4%
Cc1noc(C)c1COc1ccc(C(=O)N2CCCC(C(F)(F)F)C2)cc1 (centres undefined) | 0.7% | 16.2% | -2.6% | -4.0 | 4.2% | -8.4%
CCOc1ccc(-c2nonc2NC(=O)c2oc3c(C)c(C)ccc3c2C)cc1OCC | -3.1% | -12.7% | 0.0% | nt | -13.3% | -17.1%
COc1ccc(CCC(=O)NC2CC(=O)N(c3ccc(C)cc3)C2)cc1 (centres undefined) | 17.6% | 12.7% | -4.3%[60.1 µM] | nt | -11.7% | -14.5%
CCCOc1ccc(-c2nonc2NC(=O)c2oc3ccc(C)cc3c2C)cc1OCCC | 14.5% | -5.5% | ? | nt | -9.3% | -0.1%
COC(=O)c1ccc(N)cc1O | 10.5% | 2.0% | -19.2% | 2.9 | -0.5% | 6.6%
CCOc1ccc(C(=O)Nc2ccc(N3CCN(C(=O)c4ccco4)CC3)cc2)cc1Br | nt | 25.1µM* | -9.1% | 3.0 | -2.2% | ?
COc1cc(C(=O)Nc2nc(OC)c(-c3ccccc3)c(OC)n2)cc(OC)c1OC | 44.7µM* | ? | 7.5%[60.1 µM] | nt | ? | -22.1%
c1ccc(Nc2nc(-c3ccccc3)nc3ccccc23)cc1 | 37.5% | 47.6% | -0.1% | 18.2 | 3.8% | -17.2%
CCC(=O)/C=C1/Sc2ccc(OC)cc2N1CC | -10.8% | 28.1% | -2.5% | nt | 5.2% | -0.5%
CC(=O)c1ccc(NC(=S)N2CCN(c3ccccn3)CC2)cc1 | 17.5% | 21.8% | -0.9% | -0.2 | -19.1% | 89.1µM*
O=c1c(O[C@@H]2O[C@H](CO)[C@@H](O)[C@H](O)[C@H]2O)c(-c2ccc(O)cc2)oc2cc(O)cc(O)c12 | nt | ? | -24.9% | 0.5 | -1.8% | 4.2%
O=C1CSC(=S)N1/N=C/c1cc(Br)ccc1O | -1.2% | nt | nt | nt | nt | nt
COc1ccc(C(=O)c2ccccc2)c(O)c1 | 2.5% | -0.4% | ? | 4.3 | 6.4% | -8.7%
COc1cccc(-c2noc(-c3cc4ccccc4oc3=O)n2)c1OC | 17.9% | 70.8µM* | 1.2% | nt | -1.3% | -7.3%
O=C(O)c1ccccc1-n1ncc2c1/C(=C/c1ccc(Cl)cc1)CC2 | 39.8µM* | nt | nt | nt | nt | nt
